Only some compounds are listed: those with a hit (about 8.1% of all), similar ones and a draw of the others.
ELG1 DNA repair = ELG1-dependent DNA repair inhibition | HEK293T ELG1-luciferase reporter, luminescence, 16 h; DNA damage induced by 5-fluorouridine | Potency, µM (series often up to 46.1 µM), for inactives: at the highest dose activity change, negative = inhibition, actives largely listed as inhibitors | hit rate 2.3% among 330,000 | AID 504467; also: % is scaled to controls: 0 for no effect and ±100 for the full control effect; nearly all actives have a fitted effect of over 55% in size
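Cells (2,000 per well) received 5-fluorouridine plus test compound or DMSO and were incubated 16 hr at 37 °C, 5% CO2. Luciferase activity was read by luminescence 30 min after ONE-Glo addition; signal suppression marked inhibition of damage-induced ELG1 function.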
KB-3-1 tox = KB-3-1 parental cell cytotoxicity; KB-3-1 viability, CellTiter-Glo ATP luminescence, 72 h; hit rate 1.4% among 400,000; AID 1347075; Potency, µM (series often up to 46.1 µM), most hits filed as cytotoxic; also: % is scaled to controls: 0 for no effect and ±100 for the full control effect; nearly all actives have a fitted effect of over 60% in size
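KB-3-1 parental drug-naive adenocarcinoma cells in DMEM/10% FBS, incubated 72 h at 37 C with pin-transferred compounds across a concentration series. Viability by CellTiter-Glo luminescence; concentration-response curves fitted after normalization.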
MCF10A rerep = induces DNA re-replication in MCF 10a normal breast cells. Potency, µM (titrated, usually from 46.1 µM), without a hit: at the top dose activity, positive = re-replication, usual class: activators. hit rate 2.9% among 350,000. AID 624296. MCF 10A DNA re-replication, Hoechst nuclear intensity, 48 h; also: % of control where 0% means no effect; nearly all actives have a fitted effect of over 50% in size
KB-V1 MDR tox = KB-V1 MDR subline cytotoxicity; AID 1347076; hit rate 3.4% among 400,000; KB-V1 MDR cells viability, CellTiter-Glo, 72 h; Potency, µM (top dose mostly 46.1 µM), usual class: cytotoxic; also: % is scaled to controls: 0 for no effect and ±100 for the full control effect; nearly all actives have a fitted effect of over 60% in size
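Readout: CellTiter-Glo luminescence, 10 min after addition. Cells: KB-V1 MDR subline, 72 h at 37 degrees C with compound. Analysis: corrected, normalized data fitted to concentration-effect curves.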
SW480 rerep = DNA re-replication induction in SW480 cells; SW480 DNA re-replication, Hoechst DNA content imaging, 48 h; Potency, µM (titrated, usually from 46.1 µM), without a hit: at the highest dose re-replication activation, usual class: activators; hit rate 1.8% among 340,000; AID 624297; also: % of control where 0% means no effect; nearly all actives have a fitted effect of over 55% in size
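First, 250 cells per well were seeded. Next, compound or vehicle (23 nL) was pinned in, plates sat 48 hr at 37 C. Finally Hoechst was added for 40 min before fluorescence scanning.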
* hit, by the source's call; i = inactive; u = inconclusive; x = not tested or not shown; [ ] = remark or other dose. Calls follow the shape of the dose curve; as a rule, active = well fitted curve in the direction sought with a large enough effect; inconclusive = small, poorly fitted or top-dose-only effect, or another doubt; inactive = no such curve, though single readings can be large; an effect the other way counts as inactive or inconclusive. Potency is read from the fitted curve at half-maximal effect.

SMILES	ELG1 DNA repair	KB-3-1 tox	MCF10A rerep	KB-V1 MDR tox	SW480 rerep
CCOC(=O)c1c(-c2ccc(C)s2)csc1NC(=O)c1cccs1	u	i	10.5%	i	-14.7%
Cc1nn(C)cc1/C=N/NC(=S)Nc1ccccc1	u	i	12.5%	u	1.64µM*
COc1ccc(C2=NOC(Cn3nc(C(=O)NCc4cccc(C(F)(F)F)c4)cc3-c3ccccc3)C2)cc1 (stereo not drawn)	-26.2%	i	-2.8%	i	-47.2%[9.22 µM]
Fc1cccc(Cc2c(-c3ccco3)nc3ccc(Br)cn23)c1	x	i	x	i	x
CC(=O)n1cc([C@@H]2C=C(C(=O)NCc3ccccc3)O[C@H](OCc3ccc(CO)cc3)C2)c2ccccc21	u	i	13µM*	i	-3.8%
O=C(NCc1ccccc1)c1ccc2c(c1)nc1n2CCOC1	x	i	x	i	x
COc1ccc(/C=C/C(=O)NC(=S)NNC(=O)c2cc(OC)c(OC)c(OC)c2)cc1OC	u	i	0.5%	u	1.9%
CC(C)(C)c1ccc(C(=O)C2CC2)cc1	x	i	x	i	x
CC(C)Cn1c(=O)c2ccccc2n2c(SCC(=O)N3c4ccccc4CC3C)nnc12 (stereo not drawn)	u	i	2.4%	1.84µM*	2.1%
CCC(C)Sc1ccc(-c2nc3ccc(C)cn3c2NC2CCCCC2)cc1 (stereo not drawn)	0.5%	i	u	u	-21.6%[9.22 µM]
COc1nc(Nc2cccc(F)c2)nc(OC)n1	19.3%	u	5.3%	6.51µM*	-14.5%
COc1cccc(NC(=O)N2CCC(C(=O)Nc3ccc(C)cc3C)CC2)c1	-8.3%	i	0.7%	14.6µM*	-5.1%
COc1ccc2cc(C3(C)NC(=O)N(CC(=O)NCCC4=CCCCC4)C3=O)ccc2c1 (stereo not drawn)	-22.2%	i	10.1%	16.4µM*	10.4%
Cc1nn(-c2ccccc2)c(Cl)c1C(=O)OCC(=O)N(C)c1c(N)n(Cc2ccccc2)c(=O)[nH]c1=O	1.3%	i	11.9%	u	0.2%
CC(=O)Nc1ccc(S(=O)(=O)Oc2ccc(N3C(=O)C4CCCCC4C3=O)cc2)cc1 (stereo not drawn)	5.3%	u	8.8%	18.4µM*	-16.2%
COc1ccc(CCNC(=O)c2ccc(CNc3nc(=S)[nH]c4ccccc34)cc2)cc1OC	14.6µM*	i	11.1%	i	-0.8%
c1nc(NCCCN2CCCCC2)c2cc(-c3ccc4c(c3)OCO4)ccc2n1	x	u	x	i	x
C[C@@H]1C(c2cccc(Cl)c2)=NN(c2ccc(Br)cc2)[C@H]1C(=O)N1CCOC1=O	-11.3%	i	u	i	3.26µM*
COC(=O)c1ccc(COc2ccc(C)cc2[N+](=O)[O-])o1	u	i	1.84µM*	i	-8.6%
O=C1C=C(c2ccc3ccccc3c2)C[C@@H](c2ccc(Cl)cc2)C1	0.0%	u	28.4%	u	0.5%
O=[N+]([O-])c1ccc2nc(-[n+]3c(-c4ccccc4)cc(-c4ccccc4)cc3-c3ccccc3)[nH]c2c1	23.1µM*	i	u	u	u
Cc1ccc2nc(SCC(=O)c3c(C)[nH]c4ccccc34)[nH]c2c1	u	i	13µM*	u	8.9%
COc1ccc(C2=NOC(C(=O)NC3CCCCC3)C2)cc1OC (stereo not drawn)	-0.6%	i	-2.2%	16.4µM*	-8.9%
N#CC1=C(N)Oc2cc(N)ccc2C1c1cc(Br)cs1 (stereo not drawn)	-23.6%	8.2µM*	u	u	16.4µM*
COc1cccc(OCCn2cc(C=O)c3ccccc32)c1	-18.2%	i	6.6%	i	3.0%
SMILES	ELG1 DNA repair	KB-3-1 tox	MCF10A rerep	KB-V1 MDR tox	SW480 rerep
O=[N+]([O-])c1ccc(C2=CSC3=NCCN23)cc1	x	i	1.1%	u	-4.4%
O=C1C(Cl)=C(N2CCN(c3ccccc3[N+](=O)[O-])CC2)C(=O)c2ccccc21	u	u	u	u	16.4µM*
CC(C1=C(CCN(C)C)Cc2ccccc21)c1ccccn1 (stereo not drawn)	x	i	-1.9%	16.4µM*	-0.4%
Cc1ccc(-n2c(C)cc(/C=c3/sc4nc5ccccc5n4c3=O)c2C)cc1	u	i	9.2µM*	i	1.1%[9.22 µM]
CCCc1nc2ccccc2n2c(-c3ccc(C)cc3)c3c(=O)n(C)c(=O)n(C)c3c12	x	i	x	i	x
C[C@H](NC(=O)c1nc[nH]c1C(=O)N[C@H](C)c1ccccc1)C(=O)OC(C)(C)C	u	i	18.1%	u	-6.2%
COc1ccccc1N1CCN(Cc2cc(=O)oc3cc(C)cc(C)c23)CC1	x	i	x	i	x
CC1CCCC/C1=N/Nc1ccc([N+](=O)[O-])cc1[N+](=O)[O-] (stereo not drawn)	0.2%	i	16.6%	i	-0.8%
COc1ccc(N2CCN(C(=O)c3cc4c(=O)n(Cc5cccnc5)ccc4nc3C)CC2)cc1	x	i	x	i	x
O=C(CCN1CCC2CCC(C2)C1)c1ccccc1 (stereo not drawn)	x	i	u	i	u
Cc1cccc2cc(C#N)c(NCCNC(=S)NCCCN3CCOCC3)nc12	0.0%	i	u	i	13.0%
COc1ccc(N/C=C(\C#N)c2nc3ccccc3n2C)c(OC)c1	25.9µM*	i	u	20.6µM*	17.0%
CCCCOCCCNC(=O)CN1C(=O)c2ccccc2C1=O	7.8%	i	3.66µM*	i	27.9%
CCOc1cccc(C(=O)Nc2cccc(-c3nnc(-c4ccc(C)cc4)o3)c2)c1	-2.7%	13µM*	3.66µM*	u	0.7%
CCC(C)(C)n1nnnc1C(c1cc2ccc(OC)cc2[nH]c1=O)N1CCc2ccccc21 (stereo not drawn)	u	i	u	i	u
COc1ccccc1NC(=O)c1cn(C)c(=O)c2cc(OC)c(OC)cc12	u	i	u	i	-5.8%
CCCOC(=O)CN1C(=O)c2ccc(C(=O)OCCC)cc2C1=O	1.6%	i	-5.0%	i	-2.6%
CCOCC(=O)NC1CCc2cc(OC)c(OC)c(OC)c2-c2ccc(SC)c(=O)cc21 (stereo not drawn)	x	0.0058µM*	u	u	0.0517µM*
O=C(CCl)Nc1cccc(-c2cnc3ccccc3n2)c1	9.2µM*	10.3µM*	u	13µM*	11.6µM*
COc1cc(N)c(Cl)cc1C(=O)OCC(=O)NCC1CCCCC1	u	i	-0.3%	i	0.2%
COc1ccc(C2SCCN2C(=S)Nc2cccc(Cl)c2)cc1 (stereo not drawn)	1.0%	u	-50.3%	7.31µM*	-7.2%
CC(C)(C)OC(=O)N(Cc1ccccc1)Cc1ccccc1OCc1cccc(NC(=O)C2CCC2)c1	x	u	u	i	5.5%
C[C@]12CCC(=O)C=C1CCC1C2CC[C@@]2(C)C1CCC21OCCO1 (stereo partly drawn)	u	i	20.6µM*	u	20.7%
Cc1ccc2sc(=O)[nH]c2c1	7.1%	i	3.7%	i	-9.2%
O=C(NC(=S)Nc1ccc(S(=O)(=O)N2CCCCC2)cc1)c1cccs1	-8.4%	u	6.8%	3.26µM*	12.5%
CC(C(=O)NC(C)(C)C)n1c(C(c2ccccc2)c2ccccc2)nc2ccccc21 (stereo not drawn)	x	i	x	i	x
